Assay outcomes from PubChem.
The list is not random: actives were taken first. Their share in the collection is about 2.5%.
Cruzain inh Det = cruzain (T. cruzi) inhibition with detergent; purified cruzain, Z-FR-AMC fluorescence, 0.01% Triton; 200,000 tested, 0.43% active; P25779; Potency, µM, without a hit: max response, negative = inhibition, hits mostly inhibitors;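 also: plate controls were neutral wells for no effect and buffer without enzyme for full effect; nearly all actives have a fitted effect of over 40% in size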
Target sequence (P25779 123-467 limits assumed): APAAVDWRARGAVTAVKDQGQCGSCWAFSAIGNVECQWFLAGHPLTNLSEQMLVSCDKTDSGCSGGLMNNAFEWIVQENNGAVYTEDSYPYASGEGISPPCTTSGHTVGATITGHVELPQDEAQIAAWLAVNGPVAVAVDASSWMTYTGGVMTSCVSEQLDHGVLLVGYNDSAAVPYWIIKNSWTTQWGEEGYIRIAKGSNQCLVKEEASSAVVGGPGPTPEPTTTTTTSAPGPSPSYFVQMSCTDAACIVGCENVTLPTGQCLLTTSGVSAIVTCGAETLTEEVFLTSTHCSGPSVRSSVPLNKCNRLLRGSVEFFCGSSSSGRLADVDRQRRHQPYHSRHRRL
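15 min RT preincubation of 1.5 nM cruzain with compound, then 2 uM Z-FR-AMC added; kinetic AMC fluorescence, 60 s delta. Triton X-100 0.01%, pH 5.5.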
Cruzain noTriton = blocks cruzain activity in detergent-free assay; 200,000 tested, 2.3% active; purified cruzain, Z-FR-AMC fluorescence, no detergent; Potency, µM, for inactives: max response, negative = inhibition, actives largely listed as inhibitors; P25779;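 also: plate controls were enzyme without inhibitor for no effect and buffer without enzyme for full effect; nearly all actives have a fitted effect of over 40% in size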
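Purified cruzain at 1.5 nM, pre-incubated 15 min with compound at room temperature in 100 mM sodium acetate pH 5.5, 5 mM DTT, 0.00005% Triton X-100. Reaction started with 2 uM Z-FR-AMC; AMC fluorescence increase over 60 s gives rate.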
Active calls of the source: *. Calls follow the shape of the dose curve; as a rule, active = well fitted curve in the direction sought with a large enough effect; inconclusive = small, poorly fitted or top-dose-only effect, or another doubt; inactive = no such curve, though single readings can be large; an effect the other way counts as inactive or inconclusive. Potency is read from the fitted curve at half-maximal effect.

How did CCCn1c(=O)c2[nH]c(-c3ccccc3)nc2n(CCC)c1=O do in these assays?
Cruzain inh Det: 1%; Cruzain noTriton: 2%

Results for COc1ccccc1CNc1ccc(-c2nc(C)no2)cc1[N+](=O)[O-] ?
Cruzain inh Det: -4%; Cruzain noTriton: 20µM*

How did CCCn1c(C)nc2c(NCCN3CCCCC3)nc(C)nc21 do in these assays?
Cruzain inh Det: 0%; Cruzain noTriton: -3%

What do the screens show for `CCn1cc(C(=O)OCC(=O)Nc2ccc(C)c(Cl)c2)c(=O)c2ccc(C)nc21`?
Cruzain inh Det: -3%; Cruzain noTriton: -10%

What do the screens show for `CCCNC(=O)c1c(NC(=O)C2COc3ccccc3O2)sc2c1CCCC2` (stereo not drawn)?
Cruzain inh Det: 2%; Cruzain noTriton: 20µM*

What do the screens show for `Cc1c(O)c(CN2CCCC2)cc2c3c(c(=O)oc12)CCC3`?
Cruzain inh Det: -20%; Cruzain noTriton: inconclusive

Results for O=C(Cn1cnc2sc(-c3ccccc3)cc2c1=O)NCc1ccccc1 ?
Cruzain inh Det: 1%; Cruzain noTriton: 16µM*

What do the screens show for `CCOC(=S)NC(=O)c1sc2ccccc2c1Cl`?
Cruzain inh Det: -4%; Cruzain noTriton: 7%

What do the screens show for `OCCCc1nc2ccccc2n1CCOc1ccccc1`?
Cruzain inh Det: 2%; Cruzain noTriton: -10%

Results for COc1ccc(C2CC(c3ccc4ccccc4c3OC(C)=O)=NN2C(=O)/C=C/c2ccccc2)cc1 (stereo not drawn) ?
Cruzain inh Det: -1%; Cruzain noTriton: 7.9µM*

How did Cc1ccc(S(=O)(=O)N/N=C\c2cccnc2)cc1 do in these assays?
Cruzain inh Det: 3%; Cruzain noTriton: -1%

Results for COc1ccc(OC)c(Nc2nc(-c3sc(NC(=O)C(C)(C)C)nc3C)cs2)c1 ?
Cruzain inh Det: -1%; Cruzain noTriton: -2%

How did COc1cc(OC)cc(C(=O)NCC(=O)OCC(=O)c2cc(OC)ccc2OC)c1 do in these assays?
Cruzain inh Det: -17%; Cruzain noTriton: 0%

Results for Cc1ccc2oc(-c3ccccc3C(=O)O)cc(=O)c2c1 ?
Cruzain inh Det: -3%; Cruzain noTriton: -13%

Results for Cc1ccc(Nc2ccc(N3CCN(C(=O)c4ccc([N+](=O)[O-])cc4Cl)CC3)nn2)cc1 ?
Cruzain inh Det: -28%; Cruzain noTriton: inconclusive

How did CCCCCCN(C(=O)CCCCCN1C(=O)NC(c2ccc(-c3ccccc3)cc2)C(C(=O)OCc2ccccc2)=C1C)C(C(=O)NCCCC)c1ccc(O)cc1 (stereo not drawn) do in these assays?
Cruzain inh Det: -1%; Cruzain noTriton: 6.3µM*

Results for COc1ccc(-c2noc(CC(=O)Nc3ccc(C)c(F)c3)n2)cc1 ?
Cruzain inh Det: -2%; Cruzain noTriton: -23%

How did Cc1nc(NC(=O)c2ccco2)sc1-c1csc(Nc2ccc(Cl)cc2)n1 do in these assays?
Cruzain inh Det: -2%; Cruzain noTriton: 13µM*

Results for Nc1c(-c2nc(-c3ccccc3Cl)no2)nnn1-c1ccccc1C(F)(F)F ?
Cruzain inh Det: 3%; Cruzain noTriton: 39%

How did Cc1cc(OCC(=O)Nc2ccc(C(=O)OC3CCCCC3)cc2)cc(C)c1Cl do in these assays?
Cruzain inh Det: -1%; Cruzain noTriton: -10%

How did CCNC(=O)c1cnc2sc(N3CCC(C)CC3)nn2c1=O do in these assays?
Cruzain inh Det: -9%; Cruzain noTriton: -14%

Results for N#CCOc1nc(N2CCOCC2)nc(N2CCOCC2)n1 ?
Cruzain inh Det: -1%; Cruzain noTriton: 6%

What do the screens show for `COC(=O)c1c(NC(=O)CSc2nnnn2-c2ccccc2)sc2c1CCC(C(C)(C)C)C2` (stereo not drawn)?
Cruzain inh Det: -2%; Cruzain noTriton: 6.3µM*

What do the screens show for `CN1c2cc3c(cc2N=C(c2ccc(C(=O)O)cc2)c2ccccc21)C(C)(C)CCC3(C)C`?
Cruzain inh Det: inconclusive; Cruzain noTriton: 25%

How did Cc1ccc2nc(SCc3nnc(-c4ccccc4Br)o3)[nH]c2c1 do in these assays?
Cruzain inh Det: -30%; Cruzain noTriton: 20µM*

How did CCC(C)NC(=O)c1ccc2c(c1)N(Cc1ccccc1)C(=O)c1ccccc1S2(=O)=O (stereo not drawn) do in these assays?
Cruzain inh Det: -2%; Cruzain noTriton: 0%

How did CN(C)S(=O)(=O)c1ccc(C(=O)Nc2nnc(SCc3cccc4ccccc34)s2)cc1 do in these assays?
Cruzain inh Det: 0%; Cruzain noTriton: inconclusive

Results for COc1ccc(OCC(=O)Nc2nc3ccccc3[nH]2)cc1 ?
Cruzain inh Det: 2%; Cruzain noTriton: -9%

What do the screens show for `Cc1noc(C)c1CSc1nc2sc(C)c(C)c2c(=O)n1-c1ccccc1`?
Cruzain inh Det: -1%; Cruzain noTriton: -13%

What do the screens show for `CCc1cc2cc3c(cc2nc1SCC(=O)Nc1nnc(C)s1)OCCO3`?
Cruzain inh Det: 3%; Cruzain noTriton: inconclusive

What do the screens show for `Cc1ccc2onc(CC(=O)N3CCN(c4ccccc4F)CC3)c2c1`?
Cruzain inh Det: -7%; Cruzain noTriton: inconclusive

How did Cc1ccc(CN2CCCn3nc(C(=O)NCCc4cccc(C)c4)cc3C2=O)cc1 do in these assays?
Cruzain inh Det: -1%; Cruzain noTriton: -7%

How did COc1ccccc1CNC(=O)c1cc2c(s1)-c1ccc(Cl)cc1SC2 do in these assays?
Cruzain inh Det: -5%; Cruzain noTriton: -12%

Results for CC(=O)C1=C(C)NC(SCC(=O)c2ccc(C)cc2)=C(C#N)C1c1ccco1 (stereo not drawn) ?
Cruzain inh Det: -15%; Cruzain noTriton: -29%

What do the screens show for `CCCN1CCN(CCCNC(=O)c2cc3c(s2)-c2c(C)cccc2OC3)CC1`?
Cruzain inh Det: 18µM*; Cruzain noTriton: inconclusive

What do the screens show for `O=S(=O)(Cc1ccccc1)N1CCn2c(nc3ccccc32)C1`?
Cruzain inh Det: 2%; Cruzain noTriton: -20%

What do the screens show for `O=C(Nc1nc2ccc(SC(F)F)cc2s1)c1ccc(NS(=O)(=O)c2ccc(F)c(F)c2)cc1`?
Cruzain inh Det: -1%; Cruzain noTriton: 32µM*

Results for Cc1cc2cc(C#N)c(NCCNC(=S)NCCCN3CCOCC3)nc2cc1C ?
Cruzain inh Det: 25µM*; Cruzain noTriton: inconclusive

Results for Oc1ccc(Nc2nc3ccccc3n3cnnc23)cc1 ?
Cruzain inh Det: -6%; Cruzain noTriton: -8%

Results for Cc1nn(C(=O)c2ccc(Cl)cc2)c(C)c1S(=O)(=O)N1CCCCCC1 ?
Cruzain inh Det: -1%; Cruzain noTriton: -17%

What do the screens show for `COc1cccc(N2CC(NC(=O)/C=C\c3ccc4c(c3)OCO4)CC2=O)c1` (stereo not drawn)?
Cruzain inh Det: -10%; Cruzain noTriton: -30%

How did O=C(Nc1ccc(-c2cn3cccnc3n2)cc1)c1ccccc1F do in these assays?
Cruzain inh Det: -7%; Cruzain noTriton: -3%

Results for Cn1cc(/C=C(\C#N)C(=O)Nc2ncc(Cc3ccc(Cl)cc3)s2)c2ccccc21 ?
Cruzain inh Det: -4%; Cruzain noTriton: 7.9µM*

What do the screens show for `Cc1cc(=O)oc2cc(O)c(CN(C)CC(=O)O)cc12`?
Cruzain inh Det: -7%; Cruzain noTriton: 2%

What do the screens show for `Cc1ccc(-c2nnc(NCc3nc4ccccc4[nH]3)c3ccccc23)cc1S(=O)(=O)N1CCCCC1`?
Cruzain inh Det: -2%; Cruzain noTriton: 13µM*
